# Compound activity as filed in PubChem.
# LDHA block: qHTS assay for inhibitors of human lactate dehydrogenase. L-lactate dehydrogenase A chain (Homo sapiens), P00338. purified LDHA, NADH/diaphorase-resazurin fluorescence; hits give low values. activity change, % (values are at about 110 or 230 µM). 480,000 tested, 0.15% active. AID 1347041, 2019; in the data active means activity change below about -30%; inconclusive means mostly about -25% to -30%;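 further: plate controls were DMSO wells for no effect and wells without enzyme for full effect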
#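 Remaining NADH was detected by diaphorase (0.133 mg/mL) converting 37 µM resazurin to fluorescent resorufin, read at 0 and 20 minutes. The preceding 5-minute room-temperature reaction used 2 nM LDHA, 0.2 mM sodium pyruvate and 0.06 mM NADH at pH 7.4.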
# TSHR antag: Antagonists of the Thyroid Stimulating Hormone Receptor: HTS campaign. 330,000 tested, 0.2% active. activity change, negative = inhibition, % at 11.5 µM. Thyrotropin receptor (Homo sapiens), P16473. TSHR-expressing cells, TSH-stimulated cAMP HTRF, 2 h; hits give low values;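 active means activity change below a set negative limit, meaning inhibition stronger than a set level, cut at about -70% in these data; inconclusive means activity change between two set negative limits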; further: on the % scale 0 is the no-effect control and ±100 the full control effect
# Target sequence (P16473 whole entry, looked up): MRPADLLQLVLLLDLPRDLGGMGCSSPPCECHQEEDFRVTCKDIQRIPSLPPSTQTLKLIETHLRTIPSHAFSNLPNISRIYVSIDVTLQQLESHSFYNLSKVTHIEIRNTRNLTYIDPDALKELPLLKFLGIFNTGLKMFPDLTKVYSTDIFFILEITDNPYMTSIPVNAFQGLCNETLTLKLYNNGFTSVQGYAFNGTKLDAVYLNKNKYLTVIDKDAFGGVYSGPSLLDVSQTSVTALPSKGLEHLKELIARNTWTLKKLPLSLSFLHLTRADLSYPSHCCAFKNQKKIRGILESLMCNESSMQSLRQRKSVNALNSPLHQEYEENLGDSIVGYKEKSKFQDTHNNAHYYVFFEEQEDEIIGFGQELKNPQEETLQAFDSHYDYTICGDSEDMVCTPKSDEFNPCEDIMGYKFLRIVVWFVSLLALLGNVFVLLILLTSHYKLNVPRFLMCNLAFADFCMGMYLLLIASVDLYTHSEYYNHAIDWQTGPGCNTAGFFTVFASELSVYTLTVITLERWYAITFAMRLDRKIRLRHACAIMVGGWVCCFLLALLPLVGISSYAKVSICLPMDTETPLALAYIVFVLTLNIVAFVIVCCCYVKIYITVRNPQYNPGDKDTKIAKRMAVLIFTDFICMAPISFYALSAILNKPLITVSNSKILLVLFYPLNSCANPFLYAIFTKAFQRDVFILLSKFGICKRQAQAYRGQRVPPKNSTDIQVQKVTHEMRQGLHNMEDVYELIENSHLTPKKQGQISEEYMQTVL
#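 Competitive HTRF cAMP read-out (cryptate anti-cAMP antibody, cAMP-d2; 30 min, room temperature) in freshly harvested TSHR cells. Compounds added before TSH at EC80 (4nM final), followed by 2 hours' incubation at 37 deg C.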
# Akt phos inh: HTS Assay for Inhibitors of Akt Phophorylation: Primary Screen. Neuro2A IGF-stimulated pAkt S473 HTRF, 20 min; hits give low values. activity change, % for hits at 50 µM. 360,000 tested, 0.32% active. AID 651550, 2012; in the data active means activity change below about -80%; inconclusive means mostly about -51% to -80%; further: on the % scale 0 is the no-effect control and ±100 the full control effect
#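 Single-point screen (50 µM final compound) in Neuro2A cells stimulated 20 min with 6 nM IGF at 37 deg C. After lysis, Ser473-phosphorylated Akt read by HTRF (ex 330 nm, em 615/665 nm) as the 665/615 ratio.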
# TCR activator: Activators of T cell receptors: qHTS campaign; primary human leukocytes, anti-CD3, IL-2 HTRF, 48 h; Potency, µM (highest dose often 9.22 µM), inactives show top-dose activation of IL-2 secretion, actives largely listed as activators; 330,000 tested, under 10 active; further: % of control where 0% means no effect
#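 Readout: HTRF IL-2, Eu-cryptate/d2 antibody pair, 320nm excitation, 665nm emission. Stimulus: a-CD3 beads, no co-stimulation. Cells: primary human leukocytes. Exposure: 48 hr with compound.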
# RGS4 inhibitor: Inhibitors of Regulator of G Protein Signaling (RGS) 4: qHTS | Transcreener GDP fluorescence polarization, RGS4-accelerated GTP hydrolysis | Potency, µM (series often up to 114 µM), for the others: at the highest dose activity change, negative = inhibition, hits mostly inhibitors | Regulator of G-protein signaling 4 (Homo sapiens), P49798 | 390,000 tested, 0.039% active; further: potency means the concentration at half of the fitted maximal effect; on the % scale 0 is the no-effect control and ±100 the full control effect; nearly all actives have a fitted effect of over 75% in size
#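 MLSMR compounds (23 nl, pin-transferred) preincubated 10 min at room temperature with a 500nM (2x) first reagent, then RGS4 at 900nM (2x) plus Transcreener GDP mix added; fluorescence polarization (620/688 nm) read before and after 90 min at 30 °C.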
# Glioma ERSR ind: qHTS for Inducers of the Endoplasmic Reticulum Stress Response (ERSR) in Human Glioma: qHTS. Potency, µM, for the others: at the top dose activation, most hits filed as activators. U87-MG GRP78 promoter luciferase reporter, 16 h. 420,000 tested, 0.02% active; further: potency means the concentration at half of the fitted maximal effect; series mostly up to about 76 µM; % of control where 0% means no effect; nearly all actives have a fitted effect of over 35% in size
#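 Stably transfected U87-MG glioma cells carrying a GRP78-based luciferase sensor; 16 h compound incubation. Luminescence end-point read 10 min after Bright-Glo addition at room temperature.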
# Active calls of the source: *; i = inactive; u = inconclusive; x = no result shown; [ ] = dose if it differs, or a comment. The list is not random: actives were taken first. Their share in the collection is about 0.55%. Unless noted, the call rests on the fitted dose curve; in most records, active means well fitted curve in the direction sought with a large enough effect; inconclusive means small, poorly fitted or top-dose-only effect, or another doubt; inactive means no such curve, though single readings can be large; an effect the other way counts as inactive or inconclusive.
SMILES,LDHA block,TSHR antag,Akt phos inh,TCR activator,RGS4 inhibitor,Glioma ERSR ind
COc1ccc(CCNc2ncnc3c2oc2ccccc23)cc1OC,-3,-80*,i,-10%,-10%,-1%
Cc1c(Cl)sn(-c2ccc(Cl)cc2)c1=O,-12,-88*,i,7%,-120%,-13%
CCOC(=O)c1cc(-c2ccccc2)sc1NC(=O)CCN1CCN(C)CC1,-5,x,x,x,x,x
COc1ccccc1N1CCN(c2nc3ccccc3nc2C(C#N)C(=O)OC(C)C)CC1 (stereo not given),5,-7,-97%*,7%,0%,1%
CCn1c(C)cs/c1=N\S(=O)(=O)c1ccccc1,-4,-1,i,3%,10%,-6%
COc1cc(/C=N/Nc2nc(N3CCCC3)nc(N3CCCC3)n2)ccc1OCc1ccccc1F,-11,-71*,i,2%,17%,4%
Cc1ccccc1-c1nc2cc(NC(=O)/C=C/c3ccco3)ccc2o1,1,x,x,x,x,x
COC(=O)c1ccc(CN2C(=O)NC(Cc3c[nH]c4ccccc34)C2=O)cc1 (stereo not given),-6,-98*,i,10%,2%,2%
CCCCNC(C(=O)Nc1ccc([N+](=O)[O-])cc1Br)c1ccccc1 (stereo not given),-31*,0,i,2%[46.1 µM],4%,-2%
COc1cc(CCc2ccccc2)c(C(=O)O)c(O)c1C/C=C(/C)CCC=C(C)C,-38*,u,i,-2%[46.1 µM],-18%,-1%
Cn1c(SCC(=O)Nc2ccc3cn[nH]c3c2)nnc1-c1cnccn1,17,6,-97%*,-16%,4%,4%
Cc1ccc(-n2ncc3c(N4CCCC4)ncnc32)c(C)c1,0,-10,x,-10%,-7%,-1%
CC(=O)N(c1ccc(N(C(C)=O)S(=O)(=O)c2cccs2)cc1)S(=O)(=O)c1cccs1,-88*,10,i,3%,3%,-5%
Cc1ccc(S(=O)(=O)NCCNS(=O)(=O)c2ccc(C)cc2)cc1,-7,-83*,i,-3%,5%,-5%
CCCNC(=O)c1cc(-c2ccc(C)s2)nc2ccccc12,3,x,x,x,x,x
CC(C)c1ccccc1NC(=O)C1CC=CCC1 (stereo not given),4,x,x,x,x,x
O=C(Nc1nnc(-c2cccs2)o1)c1cccc(Oc2ccccc2)c1,-33*,6,i,-3%,6%,-1%
CC(=O)Nc1ccc(S(=O)(=O)N2CCC(N3CCCC3)CC2)cc1,-13,40,i,-3%,3%,-3%
COc1ccc(C)cc1NC(=O)c1cccc(-n2cccc2)c1,-7,x,x,x,x,x
CC/C=C\C/C=C\C/C=C\C/C=C\C/C=C\CCCCCC(=O)O,x,x,x,x,21µM*,-1%
N#CC(C#N)=c1[nH]c2ccccc2/c1=C\c1ccccc1,89,x,x,x,x,x
O=C(CCS(=O)(=O)c1ccc(Br)cc1)N1CCN(c2ccccc2)CC1,3,-5,i,5%,-6%,-5%
CC(Sc1nc(-c2ccco2)nc2ccccc12)C(=O)N(C(C)C)C(C)C (stereo not given),-10,x,x,x,x,x
CCC(=O)OCCNc1cc(Sc2nccn2C)c2nonc2c1[N+](=O)[O-],11,-97*,i,-5%[46.1 µM],u,-15%
Cc1c(C#N)c2ncnc(N)c2n1-c1ccccc1,-7,-4,-104%*,-1%,9%,-4%
Cc1nn(-c2nc3c(c(=O)n(Cc4cccc(Cl)c4)c(=O)n3C)n2C(C)C)c(C)c1C,1,x,x,x,x,x
N#CC1=C(N)OC2=C(C(=O)CCC2)C1c1ccc(C(F)(F)F)cc1 (stereo not given),8,x,x,x,x,x
O=C(COCc1cc(-c2ccco2)on1)NC1CCCCC1,-3,17,i,-1%,-3%,-2%
COc1ccc(Cc2nnc(Nc3ccc(C)cc3C)[nH]c2=O)cc1,-17,2,-122%*,1%,36%,0%
